# Measurements from PubChem BioAssay.
# Inconclusive results are not listed. Activity calls are given as the source filed them. Rule as the data show it, unless noted: active = inhibition above about 30%; inactive = the rest.
# Key:
# [1] = reducers of endogenous Her2 protein level, primary screen, SKBR3 breast tumor cells, AlphaScreen, ATP viability (AID 461;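 active = Her2 level under about 52% in both replicate screens, with viability over 70% of control, limit read from the data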;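 as to Her2 level: lower value means less Her2 protein in the cells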;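 as to viability: percent of carrier control wells set as 100% viability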); settings: 18-24 h, measured here: SKBR3 viability, ATP luminescence, at 10 µM
# [2] = target: Receptor tyrosine-protein kinase erbB-2 (Homo sapiens) (UniProt P04626); experiment: as above; settings: 18-24 h, at 10 µM, stronger effect = lower value
# [3] = SK-BR-3 cell growth inhibitors, pilot screen, 24 h, human (AID 572;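 active = viability at or below 10% of carrier control in both of two separate runs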;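 also: compound exposure lasted between 18 and 24 h rather than exactly 24 h; 100% = carrier-treated control wells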); settings: SK-BR-3 viability, CellTiter-Glo luminescence, at 10 µM, stronger effect = lower value
# [4] = HUVEC growth inhibition – cell-based, human, primary screen (AID 575;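 active = viability at or below 30% in both replicate assays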;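 also: 100% = median of untreated cell wells with 0.1% DMSO on each plate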); settings: HUVEC proliferation, CellTiter-Glo luminescence, 72 h; at 10 µM; stronger effect = lower value
# [5] = growth inhibitors of H69AR lung tumor, primary screen, human, duplicate replicates (AID 580;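 active = viability at or under a set limit in both replicates, limit being median viability minus 3 SD, cut at about 48% in these data, passing the limit was not always enough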;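 also: 100% = mean luminescence of untreated wells and 0% = no signal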); settings: H69AR lung tumor cells viability, ATP luminescence, 72 h; at 10 µM; stronger effect = lower value
# [6] = reversal of MRP1-mediated doxorubicin resistance, pilot screen, H69AR cells, doxorubicin co-treatment (AID 601;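 active = viability loss from added drug above about 55%, and viability with drug at most 40%, in both replicates, limit read from the data, passing the limit was not always enough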); settings: CellTiter-Glo, 72 h, at 10 µM; for differential viability (reversal): stronger effect = higher value
# [7] = 384-well plate pilot, post-Golgi transport modulator project, inhibition of yeast transport mutant growth (AID 636; in the data active = inhibition above about 31%); settings: absorbance 615 nm, about 18 h, stronger effect = higher value
# [8] = growth suppression of yeast trafficking mutant, preliminary HTS, modulators of trafficking downstream of Golgi apparatus project, 1536-format plate, OD 615 nm (AID 637); settings: yeast transport mutant growth, absorbance 615 nm, 18 h; stronger effect = higher value
# [9] = OD615 S. cerevisiae growth inhibition, permissive medium, pilot counter-assay, permissive growth control for S. cerevisiae lifespan shortening project (AID 705;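 active = growth inhibition above 25% in both replicates, a cutoff set 3 SD above the mean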); settings: OD615, 24 h, at 10 µM, stronger effect = higher value
# [10] = Restrictive medium S. cerevisiae growth inhibition, OD615, pilot screen of yeast lifespan reduction project, restrictive growth control (AID 706;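 active = growth inhibition above a set limit, 3 SD over mean compound inhibition, in both replicates, cut at about 43% in these data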;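 also: modified DeaD lifespan yeast strain shifted to restrictive glucose medium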); settings: OD615, 48 h, at 10 µM, stronger effect = higher value
# [11] = viability gain of MRP-1-high H69AR cells under doxorubicin, pilot screen, MRP-1 activator project, CellTiter-Glo, duplicate (AID 807;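 active = viability increase at or above a cutoff of the median across tested compounds plus 3 SD, cut at about 8.5% in these data, passing the limit was not always enough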;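 also: compound pretreatment 18-22 h then 72 h combined with doxorubicin; 0% = doxorubicin alone and 100% = vehicle without doxorubicin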); settings: H69AR viability with doxorubicin, CellTiter-Glo luminescence; at 10 µM; stronger effect = higher value
# [12] = growth suppression of beta-catenin knockout HCT116, pilot screen, human colon tumor cells (AID 823;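 active = cell viability at or below a set limit in both duplicate runs, the limit being the all-compound median minus 4 SD, cut at about 23% in these data, passing the limit was not always enough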;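 also: 0% = wells killed by 20 µM Hyamine and 100% = untreated DMSO cell wells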); settings: CellTiter-Glo, 60 h, at 10 µM, stronger effect = lower value
# [13] = growth suppression of PTEN-deleted HCT116, pilot screen, cell-based, HCT116 clonal line, CellTiter-Glo (AID 824;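 active = viability at or below 27.92% in each of two runs, the all-compound median minus 4 SD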;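 also: 0% = 20 µM Hyamine control and 100% = vehicle cell control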); settings: 60 h, at 10 µM, stronger effect = lower value
# [14] = inhibitors of the yeast RAM network, pilot screen, dse1pr::URA3 reporter, 5-FOA selection (AID 869;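 active = inhibition over a set limit, the all-compound mean plus 3 SD, in both replicate runs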;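 also: 0% = DMSO wells with no growth and 100% = 10 µM 1-NA-PP1 with full growth; RAM network block rescues cells from 5-FOA so hits raise OD615 growth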); settings: S. cerevisiae dse1pr::URA3 5-FOA growth, OD615, 2 d; at 10 µM; stronger effect = higher value; strain carries analog-sensitive mutant Cbk1 kinase
# [15] = RAM signaling pathway blockade in yeast – S. cerevisiae, Pdr1DBD-CYC8 efflux-inhibited sensitized strain, primary screen (AID 1298;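 active = RAM network inhibition above 8.4% in each of two replicates, 3 SD over the compound average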;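 also: 0% = DMSO untreated cells without growth and 100% = 10 µM 1-NA-PP1 full growth; higher means more yeast growth rescued from 5-FOA killing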); settings: S. cerevisiae cbk1-as DSE1-URA3 strain, 5-FOA growth OD615, 2 d; at 50 µM; stronger effect = higher value
# [16] = H69AR cells + 2 uM doxorubicin, measured here: viability with 2 uM doxorubicin, stronger effect = lower value
# [17] = H69AR cells, compound alone cytotoxicity
# Chain of Receptor tyrosine-protein kinase erbB-2 (Homo sapiens) (P04626 whole entry, looked up): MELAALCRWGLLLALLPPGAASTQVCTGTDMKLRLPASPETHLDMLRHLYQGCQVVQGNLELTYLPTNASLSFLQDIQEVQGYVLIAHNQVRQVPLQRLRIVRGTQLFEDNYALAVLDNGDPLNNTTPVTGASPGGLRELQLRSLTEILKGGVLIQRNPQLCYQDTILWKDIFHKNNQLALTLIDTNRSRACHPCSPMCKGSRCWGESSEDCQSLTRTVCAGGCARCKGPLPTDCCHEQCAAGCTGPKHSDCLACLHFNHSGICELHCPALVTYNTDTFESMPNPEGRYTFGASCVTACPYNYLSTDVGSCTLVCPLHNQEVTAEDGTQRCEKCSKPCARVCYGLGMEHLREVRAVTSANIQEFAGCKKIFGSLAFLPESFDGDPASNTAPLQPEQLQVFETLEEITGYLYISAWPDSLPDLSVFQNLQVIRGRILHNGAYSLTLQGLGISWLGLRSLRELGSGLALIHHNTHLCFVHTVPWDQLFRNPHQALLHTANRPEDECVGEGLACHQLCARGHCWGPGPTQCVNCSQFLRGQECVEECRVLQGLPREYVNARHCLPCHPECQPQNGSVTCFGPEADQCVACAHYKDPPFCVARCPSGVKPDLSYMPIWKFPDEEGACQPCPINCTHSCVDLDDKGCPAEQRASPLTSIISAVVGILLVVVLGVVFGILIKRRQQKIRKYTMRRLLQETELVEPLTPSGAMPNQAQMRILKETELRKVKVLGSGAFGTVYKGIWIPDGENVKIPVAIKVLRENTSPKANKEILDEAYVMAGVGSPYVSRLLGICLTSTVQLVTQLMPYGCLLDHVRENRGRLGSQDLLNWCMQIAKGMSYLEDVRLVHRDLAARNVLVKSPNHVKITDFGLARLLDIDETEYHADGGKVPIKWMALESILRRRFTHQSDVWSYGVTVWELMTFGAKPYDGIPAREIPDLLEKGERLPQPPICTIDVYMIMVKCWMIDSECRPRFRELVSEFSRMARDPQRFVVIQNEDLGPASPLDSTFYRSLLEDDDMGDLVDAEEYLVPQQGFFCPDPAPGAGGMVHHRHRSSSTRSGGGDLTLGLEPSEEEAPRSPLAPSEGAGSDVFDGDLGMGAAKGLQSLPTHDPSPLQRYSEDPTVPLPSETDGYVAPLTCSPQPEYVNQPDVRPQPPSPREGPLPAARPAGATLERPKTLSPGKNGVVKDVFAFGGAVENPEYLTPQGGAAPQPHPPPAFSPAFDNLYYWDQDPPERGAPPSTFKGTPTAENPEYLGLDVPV
structure (smiles),measurement,setting,value
COc1ccc(CNC(=O)c2cnc3n(c2=O)CCS3)cc1,viability,[1],81.5%
same,Her2 level,[2],87.5% (inactive)
same,viability,[3],81.5% (inactive)
same,viability,[4],90.6% (inactive)
same,viability,[5],94.9% (inactive)
same,differential viability (reversal),[6]; H69AR cells + 2 uM doxorubicin,-3.02% (inactive)
same,viability,[6]; [16],97.9%
same,viability,[6]; [17],94.9%
same,inhibition,[7],-3.87% (inactive)
same,inhibition,[8],-2.17% (inactive)
same,growth inhibition,[9],5.72% (inactive)
same,growth inhibition,[10],4.27% (inactive)
same,viability increase,[11],-1.21% (inactive)
same,viability,[12],95.8% (inactive)
same,viability,[13],98.3% (inactive)
same,inhibition,[14],3.5% (inactive)
same,RAM network inhibition,[15],2.5% (inactive)
Cn1c(Cc2ccccc2)nnc1SCC(=O)NC1CCCCC1,viability,[1],107%
same,Her2 level,[2],94.5% (inactive)
same,viability,[3],107% (inactive)
same,viability,[4],91.5% (inactive)
same,viability,[5],92.5% (inactive)
same,differential viability (reversal),[6]; H69AR cells + 2 uM doxorubicin,12.9% (inactive)
same,viability,[6]; [16],79.6%
same,viability,[6]; [17],92.5%
same,inhibition,[7],-6.08% (inactive)
same,inhibition,[8],3% (inactive)
same,growth inhibition,[9],1.09% (inactive)
same,growth inhibition,[10],10% (inactive)
same,viability increase,[11],0.74% (inactive)
same,viability,[12],97.4% (inactive)
same,viability,[13],103% (inactive)
same,inhibition,[14],1.4% (inactive)
same,RAM network inhibition,[15],1.4% (inactive)
CCN(C(=O)c1cc(Cl)ccc1OC)c1ccccc1,viability,[1],91.5%
same,Her2 level,[2],110% (inactive)
same,viability,[3],91.5% (inactive)
same,viability,[4],95.6% (inactive)
same,viability,[5],103% (inactive)
same,differential viability (reversal),[6]; H69AR cells + 2 uM doxorubicin,2.06% (inactive)
same,viability,[6]; [16],101%
same,viability,[6]; [17],103%
same,inhibition,[7],1.04% (inactive)
same,inhibition,[8],-10.3% (inactive)
same,growth inhibition,[9],-16.1% (inactive)
same,growth inhibition,[10],-19.6% (inactive)
same,viability increase,[11],-2.05% (inactive)
same,viability,[12],89.5% (inactive)
same,viability,[13],90% (inactive)
same,inhibition,[14],2.85% (inactive)
same,RAM network inhibition,[15],3.26% (inactive)
COc1ccc(-n2c(=O)c3c4c(sc3n3cnnc23)CC(C)CC4)cc1 (stereo not given),viability,[1],95.5%
same,Her2 level,[2],88.5% (inactive)
same,viability,[3],95.5% (inactive)
same,viability,[4],67.8% (inactive)
same,viability,[5],72.2% (inactive)
same,differential viability (reversal),[6]; H69AR cells + 2 uM doxorubicin,21.2% (inactive)
same,viability,[6]; [16],51%
same,viability,[6]; [17],72.2%
same,inhibition,[7],-8.11% (inactive)
same,inhibition,[8],0.98% (inactive)
same,growth inhibition,[9],-10.9% (inactive)
same,growth inhibition,[10],9.5% (inactive)
same,viability increase,[11],-5.52% (inactive)
same,viability,[12],87.8% (inactive)
same,viability,[13],92.2% (inactive)
same,inhibition,[14],-0.585% (inactive)
same,RAM network inhibition,[15],2.05% (inactive)
CC(Oc1ccccc1)C(=O)NC1CC(C)(C)NC(C)(C)C1 (stereo not given),viability,[1],92%
same,Her2 level,[2],92.5% (inactive)
same,viability,[3],92% (inactive)
same,viability,[4],79.8% (inactive)
same,viability,[5],94% (inactive)
same,differential viability (reversal),[6]; H69AR cells + 2 uM doxorubicin,2.97% (inactive)
same,viability,[6]; [16],91%
same,viability,[6]; [17],94%
same,inhibition,[7],-2.69% (inactive)
same,inhibition,[8],-1% (inactive)
same,growth inhibition,[9],-11.8% (inactive)
same,growth inhibition,[10],-2.76% (inactive)
same,viability increase,[11],-3.63% (inactive)
same,viability,[12],97.1% (inactive)
same,viability,[13],96.9% (inactive)
same,inhibition,[14],-0.135% (inactive)
same,RAM network inhibition,[15],2.18% (inactive)
